Test results as given in PubChem BioAssay (NCI).
The panel holds about 83,000 compounds, 20% with a hit somewhere; the sample as a whole holds those more often.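 Cells were grown in 96-well plates and exposed to the test compound at a single concentration for 48 hours; results are reported as percent growth, with values below 10 considered active.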 A number with no mark means an inactive call. Calls of active or inactive are those of the source.

Tests used:
Test in all cases: NCI-60 one-dose screen, 48 h (100 = growth as untreated, 0 = no growth, -100 = all killed)
Settings in all cases: 10 µM
NCI-H23 lung = tested on: NCI-H23 lung
NCI-H226 lung = tested on: NCI-H226 lung
NCI-H322M lung = tested on: NCI-H322M lung
HOP-62 NSCLC = tested on: HOP-62 NSCLC
NCI-H460 lung = tested on: NCI-H460 lung
HOP-92 NSCLC = tested on: HOP-92 NSCLC
NCI-H522 lung = tested on: NCI-H522 lung
A549/ATCC NSCLC = tested on: A549/ATCC NSCLC
786-0 renal = tested on: 786-0 renal
COLO 205 colon = tested on: COLO 205 colon
DU-145 prostate = tested on: DU-145 prostate
K-562 leukemia = tested on: K-562 leukemia
MALME-3M melanoma = tested on: MALME-3M melanoma
MDA-MB-231 breast = tested on: MDA-MB-231 breast
SF-268 CNS = tested on: SF-268 CNS
SF-295 CNS = tested on: SF-295 CNS
SF-539 CNS = tested on: SF-539 CNS
UACC-257 melanoma = tested on: UACC-257 melanoma
M14 melanoma = tested on: M14 melanoma

Row | SMILES | growth (NCI-H23 lung) | growth (NCI-H226 lung) | growth (NCI-H322M lung) | growth (HOP-62 NSCLC) | growth (NCI-H460 lung) | growth (HOP-92 NSCLC) | growth (NCI-H522 lung) | growth (A549/ATCC NSCLC) | growth (786-0 renal) | growth (COLO 205 colon) | growth (DU-145 prostate) | growth (K-562 leukemia) | growth (MALME-3M melanoma) | growth (MDA-MB-231 breast) | growth (SF-268 CNS) | growth (SF-295 CNS) | growth (SF-539 CNS) | growth (UACC-257 melanoma) | growth (M14 melanoma)
1 | O=C(CNc1nc(-c2ccccc2)cs1)Nc1cccc(Cl)c1 | 28.4% | 44.8% | 62.3% | 46.6% | 44.8% | -5.42% (active) | 4.23% (active) | 38.7% | 54.6% | 40.3% | 53.5% | 19.6% | 64.1% | 30.8% | 30.6% | 22.4% | 42.3% | 62.9% | 34%
2 | N#Cc1ccc(-c2nn(-c3ccc(C(=O)O)cc3)cc2CNc2ccc(Cl)cc2)cc1 | 73.3% | 85% | 88.8% | 81.3% | 93.1% | 133% | 81.3% | 84.6% | 87.2% | 142% | 97.6% | 69.4% | 102% | 90.6% | 78.6% | 63.3% | 80.1% | 97.8% | 83.4%
3 | Cc1noc2c(Cc3ccccc3)nn(CC(=O)N/N=C/c3ccc(Br)cc3)c(=O)c12 | 69.9% | 32.5% | 102% | 43.3% | 13.1% | 35.1% | 74.4% | 18.1% | -24.9% (active) | 39.7% | 61.1% | 87.2% | 64.9% | 20.6% | 75.5% | 50.6% | 74.4% | 101% | 101%
4 | COc1cc2c3c(n(CCCN4CCOCC4)c(=O)c2cc1OC)-c1nc2c(cc1C3=O)OCO2 | 4.12% (active) | 6.34% (active) | 41% | -12.4% (active) | -15.4% (active) | -2.4% (active) | 39.9% | 19% | -6.02% (active) | 13% | 3.38% (active) | 25.9% | 40.2% | 6.41% (active) | 21.9% | -30.8% (active) | -38.7% (active) | 51% | 13.4%
5 | COc1ccccc1C(=O)NNC(=O)CSc1nc2c(c(=O)[nH]1)CCCC2 | 91.4% | 83.6% | 103% | 93.5% | 111% | 86.2% | 104% | 106% | 115% | 113% | 104% | 100% | 95.6% | 86.3% | 101% | 99.2% | 101% | 107% | 101%
6 | CC1(c2ccccc2)NC(=O)N(CC(=O)Nc2ccc(C(=O)/C=C/c3ccc(Cl)cc3)cc2)C1=O (configuration not stated) | 18.6% | -0.196% (active) | 51.1% | 35.6% | 21.5% | -10.4% (active) | 41.4% | 6.84% (active) | -21.5% (active) | -24.4% (active) | 28% | 2.06% (active) | 34.8% | 13.6% | 19.7% | 8.45% (active) | -89.3% (active) | 20.6% | -26.9% (active)
7 | CCCn1c(=O)c2[nH]c(-c3ccc(OCc4nc5ccc(F)cc5[nH]4)cc3)nc2n(CCC)c1=O | 26.3% | -36.1% (active) | 23.8% | -19.4% (active) | -50.8% (active) | -27.5% (active) | 24.3% | 36% | -87.2% (active) | 25.5% | 34.2% | 34.9% | -52.2% (active) | -46.7% (active) | 46.5% | 10.6% | -68.9% (active) | 31.9% | 44.7%
8 | CCOP(=O)(OCC)O[C@H]1CCC(=O)[C@@H]2[C@H]1[C@H]1C[C@@H]3[C@@]4(C)CCCC(C)(C(=O)OC)[C@@H]4CC[C@@]23C=C1C(C)C (some centres not stated) | 50.3% | 48.9% | 102% | 76.8% | 66.4% | 46.8% | 31.6% | 49.7% | 63.3% | 47.6% | 83.1% | 30.1% | 86.2% | 67% | 76.4% | 69.1% | 71.7% | 41.8% | 55.4%
